From PubChem BioAssay (NCI) come the findings set out here.

Each structure is given as a SMILES string. About 79,000 compounds went through this panel and 15% of them were active in at least one assay; those are over-represented in the sample as a whole. Unmarked numbers belong to inactive results. Calls of active or inactive are those of the source. Cut-off read from the data, not from the text of the source: active = growth inhibition above about 70%; inactive = the rest.

The nature of assay [1]: NCI Yeast Anticancer Drug Screen. Data for the rad50 strain (AID 155).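 Note: 0% = growth of vehicle-only cultures of the same strain.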 As to conditions: S. cerevisiae rad50 strain growth inhibition, hits give high values. Put shortly: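 A DNA repair-deficient yeast mutant serves as the test organism; compound-induced growth inhibition is calculated against vehicle-treated cells.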
Assay [2] is described as follows: NCI Yeast Anticancer Drug Screen. Data for the mec2-1 strain (AID 157). As to conditions: S. cerevisiae mec2-1 strain, hits give high values. Put shortly:
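Using mec2-1 yeast: add compound, measure growth, express inhibition versus vehicle-treated cultures.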

The nature of assay [3]: NCI Yeast Anticancer Drug Screen. Data for the sgs1 mgt1 strain (AID 161).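 Note: 0% = growth of cultures given vehicle only.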 As to conditions: S. cerevisiae sgs1 mgt1 strain, hits give high values. The gist of the method:
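Yeast cells carrying a defined DNA-repair defect were exposed to test compounds. Growth inhibition was measured relative to vehicle-treated controls.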

The nature of assay [4]: NCI Yeast Anticancer Drug Screen. Data for the cln2 rad14 strain (AID 165).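 Note: 0% = growth equal to vehicle treated cultures.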 To be noted: S. cerevisiae cln2 rad14 strain, hits give high values. Put shortly:
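Yeast strain cln2 rad14, bearing defects in cell cycle control and DNA repair, serves as the test system; values reflect growth inhibition compared with vehicle.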

A short description of assay [5]: NCI Yeast Anticancer Drug Screen. Data for the bub3 strain (AID 167). As to conditions: S. cerevisiae bub3 mutant strain, hits give high values. The gist of the method:
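Inhibition values come from growth of compound-treated mutant yeast normalised to vehicle-treated controls.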

Assay [6] in a line: NCI Yeast Anticancer Drug Screen. Data for the mlh1 rad18 strain (AID 175). As to conditions: S. cerevisiae mlh1 rad18 strain growth inhibition, hits give high values. The gist of the method:
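Steps: expose repair-defective yeast to compound; measure growth; express inhibition against vehicle-treated controls.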

Where [7] appears, read: at 5.0 µM (retest, dose inferred, filed as 0.5).
The mark [8] stands for this setting: at 50.0 µM (retest, dose inferred, filed as 5.0).

As to `CC1OC(OC2CC(O)(C(=O)CO)Cc3c(O)c4c(c(O)c32)C(=O)c2ccccc2C4=O)CC(N)C1O` (stereo unspecified), the growth inhibition in assay [1] (setting [7]) is 87% (active); in assay [1] (setting [8]), 96% (active); in assay [1] (at 50.0 µM), 87.8% (active); in assay [2] (setting [7]) it was 62%; in assay [2] (setting [8]), 95% (active); in assay [2] (at 50.0 µM) it was 91.1% (active). Moreover, the growth inhibition is 86% (active) in assay [3] (setting [7]); 97% (active) in assay [3] (setting [8]); 89.5% (active) in assay [3] (at 50.0 µM); 57% in assay [4] (setting [7]); 95% (active) in assay [4] (setting [8]); 87.3% (active) in assay [4] (at 50.0 µM). Also, the growth inhibition in assay [5] (setting [7]) is 56%; in assay [5] (setting [8]) it was 96% (active); in assay [5] (at 50.0 µM), 89.1% (active); in assay [6] (setting [7]) it was 77% (active); in assay [6] (setting [8]), 94% (active).
With `CC(NNC(=S)N1CCN(c2ccccn2)CC1)c1nccc2ccccc12` (stereo unspecified), the growth inhibition was 26% in assay [1] (setting [7]); 98% (active) in assay [1] (setting [8]); 69.1% in assay [1] (at 50.0 µM); 51% in assay [2] (setting [7]); 98% (active) in assay [2] (setting [8]); 22.1% in assay [2] (at 50.0 µM). Moreover, the growth inhibition in assay [3] (setting [7]) is 58%; in assay [3] (setting [8]), 99% (active); in assay [3] (at 50.0 µM), 1.8%; in assay [4] (setting [7]), 63%; in assay [4] (setting [8]), 98% (active); in assay [4] (at 50.0 µM) it was 8.35%. Also, the growth inhibition in assay [5] (setting [7]) is 83% (active); in assay [5] (setting [8]), 99% (active); in assay [5] (at 50.0 µM), 6.2%; in assay [6] (setting [7]), 49%; in assay [6] (setting [8]), 98% (active).
As to `Cc1nc2c(nc1C)C(=O)c1ccccc1C2=O`, the growth inhibition is 19% in assay [1] (setting [7]); 98% (active) in assay [1] (setting [8]); 85.9% (active) in assay [1] (at 50.0 µM); 14% in assay [2] (setting [7]); 99% (active) in assay [2] (setting [8]); 82.4% (active) in assay [2] (at 50.0 µM). For the same molecule, the growth inhibition was 22% in assay [3] (setting [7]); 97% (active) in assay [3] (setting [8]); 71.4% (active) in assay [3] (at 50.0 µM); 11% in assay [4] (setting [7]); 91% (active) in assay [4] (setting [8]); 31.9% in assay [4] (at 50.0 µM). The growth inhibition in assay [5] (setting [7]) was 30%; in assay [5] (setting [8]), 99% (active); in assay [5] (at 50.0 µM), 67.3%; in assay [6] (setting [7]), 27%; in assay [6] (setting [8]), 99% (active).
Regarding `Nc1ccc(Cn2ccc3c4c(N)nc(N)nc4ccc32)cc1`, the growth inhibition in assay [1] (setting [7]) was 14%; in assay [1] (setting [8]) it was 83% (active); in assay [1] (at 50.0 µM), 33.7%; in assay [2] (setting [7]), 29%; in assay [2] (setting [8]) it was 96% (active); in assay [2] (at 50.0 µM) it was 68.3%. Besides, the growth inhibition in assay [3] (setting [7]) was 7%; in assay [3] (setting [8]), 88% (active); in assay [3] (at 50.0 µM) it was 72.7% (active); in assay [4] (setting [7]), 6%; in assay [4] (setting [8]), 60%; in assay [4] (at 50.0 µM) it was 63.2%. Besides, the growth inhibition was -10% in assay [5] (setting [7]); 84% (active) in assay [5] (setting [8]); 41.4% in assay [5] (at 50.0 µM); 13% in assay [6] (setting [7]); 87% (active) in assay [6] (setting [8]).
In the case of `COc1cccc2c1C(=O)c1c(O)c3c(c(O)c1C2=O)C[C@@](O)(C(C)=O)C[C@@H]3OC1CC(N(C)C)C(O)C(C)O1` (stereo partly specified), the growth inhibition was 98% (active) in assay [1] (setting [7]); 98% (active) in assay [1] (setting [8]); 86.5% (active) in assay [1] (at 50.0 µM); 98% (active) in assay [2] (setting [7]); 98% (active) in assay [2] (setting [8]); 90.3% (active) in assay [2] (at 50.0 µM). In addition, the growth inhibition in assay [3] (setting [7]) was 99% (active); in assay [3] (setting [8]) it was 99% (active); in assay [3] (at 50.0 µM), 90.8% (active); in assay [4] (setting [7]), 96% (active); in assay [4] (setting [8]), 97% (active); in assay [4] (at 50.0 µM) it was 90.2% (active). The growth inhibition in assay [5] (setting [7]) is 99% (active); in assay [5] (setting [8]), 99% (active); in assay [5] (at 50.0 µM), 88% (active); in assay [6] (setting [7]), 97% (active); in assay [6] (setting [8]), 97% (active).
As for `Clc1nc(Cl)c(Cl)c(Cl)n1`, the growth inhibition in assay [1] (setting [7]) was 29%; in assay [1] (setting [8]), 98% (active); in assay [1] (at 50.0 µM), 64%; in assay [2] (setting [7]), 23%; in assay [2] (setting [8]), 100% (active); in assay [2] (at 50.0 µM), 72.5% (active). Besides, the growth inhibition in assay [3] (setting [7]) is 5%; in assay [3] (setting [8]) it was 98% (active); in assay [3] (at 50.0 µM), 8.65%; in assay [4] (setting [7]), 11%; in assay [4] (setting [8]), 92% (active); in assay [4] (at 50.0 µM) it was 13.1%. Besides, the growth inhibition in assay [5] (setting [7]) was 23%; in assay [5] (setting [8]), 99% (active); in assay [5] (at 50.0 µM) it was 33%; in assay [6] (setting [7]), 39%; in assay [6] (setting [8]), 98% (active).
Regarding `N#CC(=C1C=CC(=NOC(=O)Nc2cccc3ccccc23)C=C1)c1ccccc1`, the growth inhibition was 44% in assay [1] (setting [7]); 99% (active) in assay [1] (setting [8]); 97.8% (active) in assay [1] (at 50.0 µM); 35% in assay [2] (setting [7]); 99% (active) in assay [2] (setting [8]); 97.7% (active) in assay [2] (at 50.0 µM). Further, the growth inhibition in assay [3] (setting [7]) was 51%; in assay [3] (setting [8]), 100% (active); in assay [3] (at 50.0 µM), 98.5% (active); in assay [4] (setting [7]), 10%; in assay [4] (setting [8]), 99% (active); in assay [4] (at 50.0 µM), 97.7% (active). For the same molecule, the growth inhibition was 62% in assay [5] (setting [7]); 99% (active) in assay [5] (setting [8]); 98.3% (active) in assay [5] (at 50.0 µM); 30% in assay [6] (setting [7]); 99% (active) in assay [6] (setting [8]); 97.5% (active) in assay [6] (at 50.0 µM).
Consider `Cc1n(CC(C)C)c2c([n+]1C)C(=O)c1ccccc1C2=O`, for which the growth inhibition is 34% in assay [1] (setting [7]); 98% (active) in assay [1] (setting [8]); 85% (active) in assay [1] (at 50.0 µM); 44% in assay [2] (setting [7]); 99% (active) in assay [2] (setting [8]); 90.4% (active) in assay [2] (at 50.0 µM). The growth inhibition in assay [3] (setting [7]) was 44%; in assay [3] (setting [8]), 99% (active); in assay [3] (at 50.0 µM) it was 91% (active); in assay [4] (setting [7]) it was 21%; in assay [4] (setting [8]) it was 95% (active); in assay [4] (at 50.0 µM), 89% (active). Also, the growth inhibition in assay [5] (setting [7]) is 60%; in assay [5] (setting [8]) it was 99% (active); in assay [5] (at 50.0 µM), 89.5% (active); in assay [6] (setting [7]), 68%; in assay [6] (setting [8]) it was 98% (active).
For `C=C1CC2(CC(c3ccccc3C)OC(c3ccccc3C)C2)OC1=O` (stereo unspecified), the growth inhibition was 54% in assay [1] (setting [7]); 85% (active) in assay [1] (setting [8]); 77.7% (active) in assay [1] (at 50.0 µM); 53% in assay [2] (setting [7]); 94% (active) in assay [2] (setting [8]); 83.7% (active) in assay [2] (at 50.0 µM). The growth inhibition in assay [3] (setting [7]) is 76% (active); in assay [3] (setting [8]) it was 83% (active); in assay [3] (at 50.0 µM) it was 84.1% (active); in assay [4] (setting [7]), 83% (active); in assay [4] (setting [8]) it was 91% (active); in assay [4] (at 50.0 µM), 84% (active). For the same molecule, the growth inhibition in assay [5] (setting [7]) is 74% (active); in assay [5] (setting [8]) it was 87% (active); in assay [5] (at 50.0 µM), 78.4% (active); in assay [6] (setting [7]) it was 80% (active); in assay [6] (setting [8]), 90% (active).
Consider `O=C1C(Cl)=C(N2CCN(C3=C(Cl)C(=O)c4ccccc4C3=O)CC2)C(=O)c2ccccc21`, for which the growth inhibition in assay [1] (setting [7]) was 26%; in assay [1] (setting [8]), 98% (active); in assay [1] (at 50.0 µM) it was 84.4% (active); in assay [2] (setting [7]) it was 8%; in assay [2] (setting [8]), 99% (active); in assay [2] (at 50.0 µM) it was 87.8% (active). Moreover, the growth inhibition in assay [3] (setting [7]) was 44%; in assay [3] (setting [8]), 99% (active); in assay [3] (at 50.0 µM), 88.7% (active); in assay [4] (setting [7]), 14%; in assay [4] (setting [8]), 98% (active); in assay [4] (at 50.0 µM) it was 87.8% (active). For the same molecule, the growth inhibition in assay [5] (setting [7]) was 39%; in assay [5] (setting [8]) it was 98% (active); in assay [5] (at 50.0 µM), 87.9% (active); in assay [6] (setting [7]), 26%; in assay [6] (setting [8]), 98% (active).
